Test [1] deals with Cellular tumor antigen p53 (Homo sapiens) (UniProt P04637). Description: Primary qHTS for small molecule compounds that upregulate eGFP-tagged delta133p53alpha (in N-terminal) cells. (AID 2060322).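 For activation: series mostly up to about 56 µM; 0% = DMSO vehicle and 100% = reference activator.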 Note: nearly all actives have a fitted effect of over 75% in size. Note: potency is the fitted concentration of half-maximal effect. The note with it: NCI-H358 eGFP-delta133p53alpha fluorescence, 24 h; activation: hits give high values. Summed up:
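NCI-H358 cells pre-induced 24 h with 10 ng/ml doxycycline to express N-terminal eGFP-delta133p53alpha, then dosed 24 h at 37C without doxycycline; fixed, Hoechst-stained, GFP intensity by laser scanning cytometry, normalized to DMSO (0%) and 57.5 uM 5-azacytidine (100%).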
In general terms: In qHTS, concentration-response curves come from the screen itself.

Test [2] concerns the target Aldehyde dehydrogenase, mitochondrial (Homo sapiens) (UniProt P05091). In words: qHTS for Inhibitors of the Aldehyde Dehydrogenase Family (ALDH2) Primary screen (AID 2061308).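 Note: plate controls were vehicle for no effect and reference inhibitor for full effect; nearly all actives have a fitted effect of over 55% in size.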
Test [3] has as its target Retinaldehyde dehydrogenase 3 (Homo sapiens) (UniProt P47895). In words: qHTS for Inhibitors of the Aldehyde Dehydrogenase Family (ALDH1A3) Primary screen (AID 2061315).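 Note: plate controls were DMSO vehicle for no effect and reference inhibitor for full effect.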

Each structure is given as a SMILES string. Records with an inconclusive call do not appear. Unmarked numbers belong to inactive results. The source made the active and inactive calls. Calls come from the whole dose curve; as a rule, active = well fitted curve in the direction sought with a large enough effect; inconclusive = small, poorly fitted or top-dose-only effect, or another doubt; inactive = no such curve, though single readings can be large; an effect the other way counts as inactive or inconclusive.

Sequence of Cellular tumor antigen p53 (Homo sapiens) (P04637 whole entry, looked up): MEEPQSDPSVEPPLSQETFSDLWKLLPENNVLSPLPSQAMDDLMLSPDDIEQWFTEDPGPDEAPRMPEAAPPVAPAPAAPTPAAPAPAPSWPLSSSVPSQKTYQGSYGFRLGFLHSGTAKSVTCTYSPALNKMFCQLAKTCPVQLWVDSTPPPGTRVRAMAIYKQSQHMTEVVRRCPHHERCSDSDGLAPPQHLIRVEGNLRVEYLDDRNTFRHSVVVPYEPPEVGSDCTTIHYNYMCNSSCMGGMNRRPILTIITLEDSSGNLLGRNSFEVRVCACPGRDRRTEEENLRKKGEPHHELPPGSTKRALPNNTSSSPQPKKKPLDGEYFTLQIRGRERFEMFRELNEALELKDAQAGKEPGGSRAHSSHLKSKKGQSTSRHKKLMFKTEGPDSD

`C=C1CC[C@@H]2[C@@](C)(CO[C@@H]3O[C@H](CO)[C@@H](O)[C@H](O)[C@H]3O)[C@H](O)CC[C@@]2(C)[C@@H]1CC/C(C)=C/CO[C@@H]1O[C@H](CO)[C@@H](O)[C@H](O)[C@H]1O`: in test [1], the activation is 23.2%. Besides, the Potency result in test [2] and in test [3] was “inactive” throughout.

As for `CC(C)=CCC[C@](C)(O[C@@H]1O[C@H](CO)[C@@H](O)[C@H](O)[C@H]1O)[C@H]1CC[C@]2(C)[C@@H]1[C@H](O)CC1[C@@]3(C)CC[C@H](O)C(C)(C)C3[C@@H](O[C@@H]3O[C@H](CO)[C@@H](O)[C@H](O)[C@H]3O)C[C@]12C` (some centres undefined), the activation in test [1] was 15.3%. The Potency entry in test [2] and in test [3] was “inactive” in each case.

Regarding `NC(=O)c1cnc(NCCc2ccc(O)c(Cl)c2)nc1NCc1ccccc1`, the Potency in test [1] was 9.53 µM (active). Besides, the Potency entry in test [2] and in test [3] was “inactive” each time.

Consider `O=C(NC[C@H]1CN(c2ccc(N3CCOCC3=O)cc2)C(=O)O1)c1ccc(Cl)s1`, for which, in test [1], the activation is 5.25%. The Potency entry in test [2] and in test [3] was “inactive” throughout.

Turning to `CC1(O)CC(O)C2(O)C=COC(O[C@@H]3O[C@H](CO)[C@@H](O)[C@H](O)[C@H]3O)C12` (some centres undefined), the activation in test [1] is 0.893%. Further, the Potency entry in test [2] and in test [3] was “inactive” throughout.

For `O=C(/C=C\c1ccc(O)cc1)N[C@@H](Cc1ccc(O)cc1)C(=O)O`, in test [1], the activation was 17.9%. Also, the Potency result in test [2] and in test [3] was “inactive” in each case.

Turning to `CC1CC(=O)[C@]2(O)C(C(=O)OCCc3ccc(O)cc3)=CO[C@@H](O[C@@H]3O[C@H](CO)[C@@H](O)[C@H](O)[C@H]3O)[C@H]12` (some centres undefined), in test [1], the activation is -18.3%. For the same compound, the Potency entry in test [2] and in test [3] was “inactive” each time.

Consider `CCC(O)(C(=O)OCc1ccccc1NC(=O)CCC(=O)O)C(C)O` (centres undefined), for which, in test [1], the activation is 4.58%. Also, the Potency result in test [2] and in test [3] was “inactive” throughout.

Source of the values: PubChem BioAssay (NCATS).
